Experimental data as given in PubChem BioAssay (NCI).
Compounds without any hit were thinned out: in the full panel of roughly 83,000, 20% have a hit.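 In brief: 96-well plates, 48 h treatment, single concentration, percent growth endpoint.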 Calls of active or inactive are those of the source. Rule for the calls: active = growth percent below 10; inactive = the rest.

Each compound was assayed on MDA-MB-468 breast (assay: NCI-60 one-dose screen, 48 h (100 = growth as untreated, 0 = no growth, -100 = all killed)). Conditions: 10 µM unless noted.
CCC(=O)NC1=C(Cl)C(=O)C(NC(=O)CC)=C(Cl)C1=O was tested, and the growth was -69.8% (active).
COc1ccc(C2=NN(C(C)=O)C(c3cccc(Nc4ccnc5cc(Cl)ccc45)c3)C2)cc1 (stereo not given) was tested, and the growth was 38.9% (inactive).
In the case of O=S(=O)(NCCCNc1cc(-c2cn(-c3ccccc3)nc2-c2ccccc2)ccn1)c1ccc(C(F)(F)F)cc1, the growth is reported as 40.7% (inactive).
COc1cc2c(cc1O)c(=O)n(CCN(C)C)c1c3cc4c(cc3ncc21)OCO4 was tested, and the growth was -57.9% (active).
For Cc1cc(C)c2nc(C)c(C)[n+]([O-])c2c1, the growth was 101% (inactive).
In the case of O=c1/c(=C\c2ccc(-c3ccccc3)o2)sc2nc(-c3ccccc3)nn12, the growth is reported as 124% (inactive).
For O=C(C[n+]1ccn(CC(OCc2ccc(Cl)cc2Cl)c2ccc(Cl)cc2Cl)c1)c1ccc(F)cc1 (stereo not given), the growth was -77.2% (active).
In the case of O=S(=O)(c1ccccc1)n1cc2c(c1)-c1nc(Nc3ncccn3)sc1CC2, the growth is reported as 46.3% (inactive).
For COc1cc(/C=C2\CN(C)C/C(=C\c3cc(CN4CCCC4)c(O)c(OC)c3)C2=O)cc(CN2CCCC2)c1O, the growth was 41.8% (inactive).
Cc1cc(N)ccc1-c1ccc(N)cc1C was tested, and the growth was 97.5% (inactive).
With O=S(=O)(O)c1ccc(F)cc1 the growth was 122% (inactive).
In the case of C(=C\c1ccccc1)/CN1CCN(C(c2ccccc2)c2ccccc2)CC1, the growth is reported as 89.6% (inactive).
For O=C1C[C@H](Sc2nc(-c3ccc(F)cc3)cc(C(F)(F)F)n2)[C@H]2CO[C@@H]1O2, the growth was 71.4% (inactive).
In the case of Nc1nc(N=Nc2ccc(O)cc2)cc(=O)[nH]1, the growth is reported as 91.5% (inactive).
In the case of COc1ccc(-c2nocc2-c2cccs2)cc1, the growth is reported as 97% (inactive).
In the case of OCc1cccc(-c2ccc3ncc(-c4nc(NC5CC5)ncc4F)n3c2)c1, the growth is reported as -39.1% (active).
O=c1c2cccc(F)c2sc2c(N3CCNCC3)nc3ccccc3c12 was tested, and the growth was 37.2% (inactive).
O=C(CCN1CCCC1)Nc1ccc2c(Nc3ccc(F)cc3)c3ccccc3nc2c1 was tested, and the growth was -66.6% (active).
For COc1ccc(C2=NN(c3nc(-c4ccc(OC)cc4)c(C#N)c(=O)n3C)C(=O)CC2)cc1, the growth was 96.2% (inactive).
For O=C(Nc1ccc(Oc2ccc(F)cc2)c(Cl)c1)c1cccnn1, the growth was 39.3% (inactive).
With C=C1SC(=Nc2ccccc2Cl)N(C(=O)c2sc3ccccc3c2Cl)C1(C)C the growth was 50% (inactive).
With N#Cc1nc(-c2ccc(Cl)cc2)cc(-c2ccc(Nc3nc(N4CCCCC4)nc(N4CCCCC4)n3)cc2)c1N the growth was 106% (inactive).
With Cc1cc(C)n(-c2nnc3n2N=C(c2ccc(-c4ccccc4)cc2)CS3)n1 the growth was -5.89% (active).
CCOc1ccc2nc(NC(=O)Nc3ccccc3C)sc2c1 was tested, and the growth was 20.4% (inactive).
With Cc1ccccc1NC(=O)N/C(N)=N/c1nc(-c2cccc([N+](=O)[O-])c2)cs1 the growth was 6.27% (active).
In the case of c1ccc(-c2nnc(-c3c[nH]c4ncccc34)s2)cc1, the growth is reported as 79.9% (inactive).
For O=C(Nc1cccc(-n2cc(-c3ccncc3)c(-c3cc(O)cc(Cl)c3)n2)c1)Nc1ccc(Cl)c(Cl)c1, the growth was -1.88% (active).
For COC(=O)c1c2c(c(C)[n+]([O-])c1C)C(=O)C=C(NCc1ccc(F)cc1)C2=O, the growth was -67% (active).
With Oc1cc(O)c2c(c1)O[C@H](c1ccc(O)c(O)c1)[C@@H](O)C2 the growth was 115% (inactive).
CNC(=O)c1cc(-c2ccc(NS(=O)(=O)c3ccc(C)cc3)cc2)nc2cccnc12 was tested, and the growth was 71.1% (inactive).
With COc1cc(OC)c(S(N)(=O)=O)cc1C(=O)/C=C/c1ccc(C)cc1 the growth was -36.2% (active).
COc1ccccc1N1C(=N)S/C(=C\c2ccc(OCc3ccccc3F)cc2)C1=O was tested, and the growth was 5.85% (active).
With CCCCCCCCn1ccc2cc(NC(=O)CN3CCN(c4nc(C)cc(Cl)n4)CC3)ccc21 the growth was 92.8% (inactive).
In the case of N#Cc1cnc2cc(OC[C@H](O)CO)c(NC(=O)CC3CSSC3)cc2c1Nc1ccc(OCc2cccc(F)c2)c(Cl)c1, the growth is reported as -78.3% (active).
In the case of N#CSc1c[nH]c2ccc(/C=C/C(=O)/C=C(/C=C/c3ccc4[nH]cc(SC#N)c4c3)OB(F)F)cc12, the growth is reported as -49% (active).
In the case of Nc1ncc(-c2ccc(NS(=O)(=O)c3ccc(Cl)c(Cl)c3)cc2)[nH]1, the growth is reported as 90.1% (inactive).
For Cc1ccc(C(=O)Nc2ccccc2N)cc1, the growth was 79.1% (inactive).
CN(C[C@H]1Cc2c(cccc2N2CCN(c3ncccn3)CC2)CN1)[C@H]1CCCc2cccnc21 was tested, and the growth was 37.6% (inactive).
COc1ccc(NC(=O)Nc2ccc(-c3cccnc3)cc2N2CCC(CO)CC2)cc1 was tested, and the growth was 42.5% (inactive).
In the case of CO/N=C(/C)c1ccc(NC(=O)CSc2nnc(-c3ccncc3)n2-c2ccccc2)cc1, the growth is reported as 50.8% (inactive).
